Compounds with a hit are over-represented: about 3.6% of the library has one in this group of screens.
AmpC inh no detg: blocks E. coli AmpC beta-lactamase in detergent-free assay; Potency, µM (titrated, usually from 57.1 µM), actives largely listed as inhibitors; AID 485341; 330,000 compounds, 0.52% hits; AmpC nitrocefin hydrolysis, absorbance 480 nm, 0.0001% Triton; P00811; note: nearly all actives have a fitted effect of over 20% in size
Target sequence (P00811 whole entry, looked up): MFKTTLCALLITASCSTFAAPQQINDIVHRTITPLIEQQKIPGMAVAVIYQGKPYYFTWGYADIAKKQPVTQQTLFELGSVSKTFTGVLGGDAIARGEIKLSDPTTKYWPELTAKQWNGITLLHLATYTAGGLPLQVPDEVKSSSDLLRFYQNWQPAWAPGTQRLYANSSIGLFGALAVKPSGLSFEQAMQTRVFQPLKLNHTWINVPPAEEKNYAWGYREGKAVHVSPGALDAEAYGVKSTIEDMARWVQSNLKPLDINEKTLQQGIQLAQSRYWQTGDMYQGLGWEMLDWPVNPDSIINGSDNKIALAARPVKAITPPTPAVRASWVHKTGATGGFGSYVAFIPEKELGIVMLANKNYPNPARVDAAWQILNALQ
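20 mM phosphate pH 7.0 + 0.01% (detergent screen) or 0.0001% Triton X-100; 5.3 nM AmpC reagent; cpd preinc 15 min RT; nitrocefin (800 uM stock) to start; A480 q20 s × 4 min; Activity was normalised to no-enzyme and no-compound control wells.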
Sm TGR block: inhibitors of Schistosoma mansoni thioredoxin glutathione reductase; Potency, µM (highest dose often 114 µM), hits mostly inhibitors; AID 485364; Q962Y6; 360,000 compounds, 3% hits; purified TGR, DTNB reduction, TNB absorbance 405 nm; note: nearly all actives have a fitted effect of over 60% in size
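Kinetic colorimetric format: TGR-catalysed, NADPH-driven DTNB reduction monitored via TNB absorbance. Enzyme dispensed at 20 nM; compound exposure 15 min at room temperature before reaction start.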
AmpC detergent: inhibitors of E. coli AmpC beta-lactamase with detergent; P00811; AmpC hydrolysis of nitrocefin, absorbance 480 nm, 0.01% Triton; Potency, µM (highest dose often 114 µM), most hits filed as inhibitors; 370,000 compounds, 0.041% hits; AID 485294; note: nearly all actives have a fitted effect of over 25% in size
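AmpC (5.3 nM in the dispensed reagent) in 20 mM phosphate pH 7.0 with 0.01% (detergent screen) or 0.0001% Triton X-100 was preincubated with compounds for 15 min at room temperature. Nitrocefin was then added from an 800 uM solution, and hydrolysis was followed at 480 nm.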
Giardia FBPA inh-1: inhibitors of Giardia lamblia fructose-1,6-bisphosphate aldolase; A8B2U2; purified Giardia FBPA; Potency, µM (doses to about 59.6 µM), usual class: inhibitors; 290,000 compounds, 0.71% hits; note: nearly all actives have a fitted effect of over 55% in size
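40 nM FBPA preincubated 10 min at RT with compound (up to 57.5 uM final), then substrate plus GAPDH/TPI/NAD/arsenate coupling and diaphorase/resazurin added. Fluorescence read after 20 min at RT, 525/598 nm.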
Giardia growth: blocks growth of Giardia lamblia trophozoites | 1,500 compounds, 5% hits | shares compounds with Giardia FBPA inh-1 | Potency, µM (series often up to 57.5 µM), most hits filed as inhibitors | Giardia lamblia trophozoite growth inhibition;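 note: trophozoites exposed to compound for 48 h at 37 °C; nearly all actives have a fitted effect of over 70% in size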
Mammalian tox: toxic to mammalian cells in Giardia aldolase counter-screen; shares compounds with Giardia FBPA inh-1; mammalian cell viability counter-screen, qHTS; Potency, µM (top dose mostly 57.5 µM), hits mostly inhibitors; 1,500 compounds, 4% hits; AID 2786;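 note: Chinese hamster ovary cells used as mammalian cytotoxicity surrogate; viability measured as cellular ATP by luminescence; compound exposure lasted 48 h before reading; nearly all actives have a fitted effect of over 60% in size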
Giardia FBPA inh-2: confirmation of Giardia fructose-bisphosphate aldolase inhibitors; AID 2787; 1,500 compounds, 5% hits; Potency, µM (titrated, usually from 57.5 µM), usual class: inhibitors; purified Giardia aldolase enzyme activity, qHTS; shares compounds with Giardia FBPA inh-1; note: nearly all actives have a fitted effect of over 45% in size
Rabbit aldolase: blocks rabbit muscle aldolase in Giardia aldolase selectivity test | 1,500 compounds, 4% hits | Potency, µM (highest dose often 57.5 µM), usual class: inhibitors | AID 2794 | shares compounds with Giardia FBPA inh-1 | Rabbit muscle FBPA enzyme inhibition, selectivity counter-screen; note: nearly all actives have a fitted effect of over 60% in size
Target sequence (P00883 whole entry, looked up): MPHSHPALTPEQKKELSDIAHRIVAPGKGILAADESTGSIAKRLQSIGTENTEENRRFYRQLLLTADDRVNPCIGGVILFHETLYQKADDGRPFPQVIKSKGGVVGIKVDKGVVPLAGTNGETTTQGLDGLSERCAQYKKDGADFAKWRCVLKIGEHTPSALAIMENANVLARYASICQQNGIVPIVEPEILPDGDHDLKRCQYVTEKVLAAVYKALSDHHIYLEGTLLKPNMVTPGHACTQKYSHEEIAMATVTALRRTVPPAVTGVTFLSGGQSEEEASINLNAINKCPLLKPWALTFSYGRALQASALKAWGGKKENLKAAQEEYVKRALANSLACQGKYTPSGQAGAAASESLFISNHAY
GAPDH counter: counter-screen for Giardia aldolase inhibitors: GAPDH coupling enzyme; shares compounds with Giardia FBPA inh-1; GAPDH coupling enzyme counterscreen, biochemical, qHTS; Potency, µM (doses to about 57.5 µM), hits mostly inhibitors; 1,500 compounds, 6% hits; AID 2795; note: nearly all actives have a fitted effect of over 55% in size
Numbers stand for hits; i = inactive; ? = inconclusive; nt = no result given; [ ] = another dose, or the depositor's remark. Calls come from the whole dose curve; as a rule, active = well fitted curve in the direction sought with a large enough effect; inconclusive = small, poorly fitted or top-dose-only effect, or another doubt; inactive = no such curve, though single readings can be large; an effect the other way counts as inactive or inconclusive.

SMILES	AmpC inh no detg	Sm TGR block	AmpC detergent	Giardia FBPA inh-1	Giardia growth	Mammalian tox	Giardia FBPA inh-2	Rabbit aldolase	GAPDH counter
O=C(N/N=C/c1ccc(O)c(O)c1O)/C(=C/c1ccc([N+](=O)[O-])cc1)NC(=O)c1ccccc1	i	i	i	6.3µM	?	i	?	?	?
CCOc1ccccc1/C=N/NC(=O)CNC(=O)c1cccs1	i	i	i	i	nt	nt	nt	nt	nt
C#Cc1ccc2c(c1)C(=O)N(C)Cc1c(C(=O)OCCCOC(=O)c3ncn4c3CN(C)C(=O)c3cc(C#C)ccc3-4)ncn1-2	nt	nt	nt	i	nt	nt	nt	nt	nt
Cc1cc(C)c(C(=O)/C=C/c2ccco2)c(=O)[nH]1	i	?	i	?	nt	nt	nt	nt	nt
NC(=S)c1cn(C2OC(CO)C(O)C2O)c2ncnc(N)c12 (stereo unspecified)	i	i	i	14.1µM	i	?	i	i	i
O=C1N[C@@H]2[C@H](CCCCC(=O)Oc3ccc([N+](=O)[O-])cc3)SC[C@H]2N1	nt	nt	nt	i	nt	nt	nt	nt	nt
CC(C)OC(=O)CNc1n[nH]c(=S)[nH]c1=O	i	i	i	4.5µM	i	i	i	i	i
COc1ccc(CN2C(=NC(=O)C3CCCO3)SC3CS(=O)(=O)CC32)cc1OC (stereo unspecified)	i	i	i	nt	nt	nt	nt	nt	nt
CC(C)OC(=O)CC1C(=O)NCCN1C(=S)NC(=O)c1ccccc1 (stereo unspecified)	i	nt	i	11µM	i	i	i	i	i
CC(C)COC(=O)C(C)Nc1n[nH]c(=S)[nH]c1=O (stereo unspecified)	i	i	i	i	nt	nt	nt	nt	nt
CCC(C)NCCOc1cc(C)cc(C)c1C (stereo unspecified)	i	nt	i	16µM	i	i	i	i	i
CN1CCN(CCC(=O)N2c3ccccc3Sc3ccc(Cl)cc32)CC1	i	i	i	i	nt	nt	nt	nt	nt
CCOC(=O)C1CCCN(Cc2ccc(OCc3ccccc3)cc2)C1 (stereo unspecified)	i	i	i	28.2µM	i[10.4 µM]	i	i	i	i
CC(C)CC(C(=O)Nc1cccc(O)c1)N1C(=O)c2ccccc2C1=O (stereo unspecified)	i	i	i	i	nt	nt	nt	nt	nt
CN(C)c1ccc(CNC(=O)c2cc3ccccn3n2)cc1	nt	i	i	nt	nt	nt	nt	nt	nt
COC(=O)c1ccc(C(C2C(=O)CC(C)(C)CC2=O)C2C(=O)CC(C)(C)CC2=O)cc1	i	?	i	i	nt	nt	nt	nt	nt
CN(CCOc1ccccc1)CC(=O)Nc1ccc(Cl)cc1[N+](=O)[O-]	i	i	i	22µM	?	i	i	i	i
Cc1[nH]c(=S)c(C#N)c(-c2ccccc2)c1C(=O)Nc1ccccc1	i	i	i	?	nt	nt	nt	nt	nt
Cn1c(=O)c2c([nH]c(=S)n2Cc2ccc(Cl)cc2)n(C)c1=O	i	i	i	8.9µM	i	i	i	i	i
NS(=O)(=O)c1ccc(NC(=S)N2CCC(O)CC2)cc1	i	i	i	16µM	?	i	i	i	i
O=C(CSc1nccc(-c2cccs2)n1)Nc1ccc(Cl)cc1	i	i	i	i	nt	nt	nt	nt	nt
OC[C@@H](O)C(O)[C@H](O)[C@@H](O)CO (stereo partly specified)	nt	nt	nt	i	nt	nt	nt	nt	nt
c1ccc(C2=NNC(c3ccccn3)=NN2)nc1	i	i	i	7.94µM	?	i	i	i	?
CC(=O)c1c(O)n(C)c(=S)n(-c2ccccc2)c1=O	i	i	i	i	nt	nt	nt	nt	nt
Cc1cccc(C)c1OCC(=O)OC/C(O)=C(\C#N)c1nc2ccccc2[nH]1	i	i	i	i	nt	nt	nt	nt	nt
SMILES	AmpC inh no detg	Sm TGR block	AmpC detergent	Giardia FBPA inh-1	Giardia growth	Mammalian tox	Giardia FBPA inh-2	Rabbit aldolase	GAPDH counter
Cc1c(N2C(=O)/C(=C3\C(=O)N(CC(=O)O)c4ccccc43)SC2=S)c(=O)n(-c2ccccc2)n1C	i	?	i	9.98µM	i	i	?	i	?
C/C(=N\Nc1ccc2nncn2n1)c1ccccn1	i	i	i	7.92µM	?	?	i	i	?
CCCC(=O)OC/C(O)=C(\C#N)c1nc2ccccc2[nH]1	i[2.29 µM]	i	i	?	nt	nt	nt	nt	nt
CCCCOc1c(Br)cc(CNCCCN2CCOCC2)cc1OC	i	i	i	20µM	?	i	i	i	i
CCOC(=O)N1CCN(C(=S)NC(=O)c2c(-c3c(Cl)cccc3Cl)noc2C)CC1	i	i	i	i	nt	nt	nt	nt	nt
C/C(=N\NS(=O)(=O)c1ccc(C)c([N+](=O)[O-])c1)c1ccc2c(c1)OCO2	i	i	i	i	nt	nt	nt	nt	nt
CC(C)OC(=O)CC1C(=O)NCCN1C(=S)NC(=O)c1ccc(F)cc1 (stereo unspecified)	i	i	i	16µM	i	i	i	i	i
COC1CCCCC1Nc1ccc(C)c(C)c1 (stereo unspecified)	i	i	i	19.9µM	i[10.4 µM]	i	i	i	i
CCOC(=O)Cc1c(C)nc(N)[nH]c1=O	i	i	i	i	nt	nt	nt	nt	nt
Cc1ccc(C2CC(=O)C(C=NCCN3CCN(C(=S)Nc4ccc(F)cc4)CC3)=C(O)C2)cc1 (stereo unspecified)	i	i	i	i	nt	nt	nt	nt	nt
COC(=O)c1cnc(NNS(=O)(=O)c2ccc(Cl)cc2)nc1C(F)(F)F	i	i	i	16µM	i	i	i	i	i
O=S(=O)(c1c(F)cccc1F)C1CCN(S(=O)(=O)c2ccc3c(c2)OCCO3)CC1	i	nt	nt	nt	nt	nt	nt	nt	nt
C/C(CCC(C)C)=N\NC(=S)NCc1ccccc1	i	i	i	15.8µM	i	i	i	i	i
COc1ccc(C)cc1Nc1n[n+](-c2ccccc2)c(-c2ccc(SC)cc2)s1	i	i	i	?	nt	nt	nt	nt	nt
COc1ccc(NC(=O)CCNS(=O)(=O)c2cccc3nsnc23)cc1Cl	nt	i	i	nt	nt	nt	nt	nt	nt
N#C/C(=C(/O)COC(=O)c1ccc(O)cc1)c1nc2ccccc2[nH]1	i	i	i	10µM	i	i	i	i	i
COc1ccc(C(CNC(=O)c2ccco2)N2CCOCC2)cc1 (stereo unspecified)	i	i	i	nt	nt	nt	nt	nt	nt
O=C(Nc1nccc(-c2cccs2)n1)c1ccccc1Cl	i	i	i	7.92µM	i	i	25.1µM	25.1µM	15.8µM
CCN(CC)C(=O)c1c(C)[nH]c(=S)c(C#N)c1-c1ccco1	i	14.1µM	i	9.98µM	i	i	i	i	i
Clc1ccccc1CN1CCN(CCCc2ccccc2)CC1	i	i	i	19.9µM	i	i	i	i	i
Cc1nc2ncnn2c(C)c1CCC(=O)N1CCN(c2cccc(Cl)c2)CC1	nt	i	i	nt	nt	nt	nt	nt	nt

Screens as filed in PubChem.
